# In all, about 310,000 compounds went through this assay and about 2,200 (0.71%) showed an effect of 50% or more. The effect is printed as a negative number. For the sample, strong results were picked, then their nearest neighbours and some compounds at random.
# Target: human ether-à-go-go-related gene (hERG) potassium channel (human, UniProt Q12809)
# Test: primary screen, population patch clamp on CHO cells stably expressing hERG; higher = less effect of the substance
# Sequence of human ether-à-go-go-related gene (hERG) potassium channel (Q12809 whole entry, looked up): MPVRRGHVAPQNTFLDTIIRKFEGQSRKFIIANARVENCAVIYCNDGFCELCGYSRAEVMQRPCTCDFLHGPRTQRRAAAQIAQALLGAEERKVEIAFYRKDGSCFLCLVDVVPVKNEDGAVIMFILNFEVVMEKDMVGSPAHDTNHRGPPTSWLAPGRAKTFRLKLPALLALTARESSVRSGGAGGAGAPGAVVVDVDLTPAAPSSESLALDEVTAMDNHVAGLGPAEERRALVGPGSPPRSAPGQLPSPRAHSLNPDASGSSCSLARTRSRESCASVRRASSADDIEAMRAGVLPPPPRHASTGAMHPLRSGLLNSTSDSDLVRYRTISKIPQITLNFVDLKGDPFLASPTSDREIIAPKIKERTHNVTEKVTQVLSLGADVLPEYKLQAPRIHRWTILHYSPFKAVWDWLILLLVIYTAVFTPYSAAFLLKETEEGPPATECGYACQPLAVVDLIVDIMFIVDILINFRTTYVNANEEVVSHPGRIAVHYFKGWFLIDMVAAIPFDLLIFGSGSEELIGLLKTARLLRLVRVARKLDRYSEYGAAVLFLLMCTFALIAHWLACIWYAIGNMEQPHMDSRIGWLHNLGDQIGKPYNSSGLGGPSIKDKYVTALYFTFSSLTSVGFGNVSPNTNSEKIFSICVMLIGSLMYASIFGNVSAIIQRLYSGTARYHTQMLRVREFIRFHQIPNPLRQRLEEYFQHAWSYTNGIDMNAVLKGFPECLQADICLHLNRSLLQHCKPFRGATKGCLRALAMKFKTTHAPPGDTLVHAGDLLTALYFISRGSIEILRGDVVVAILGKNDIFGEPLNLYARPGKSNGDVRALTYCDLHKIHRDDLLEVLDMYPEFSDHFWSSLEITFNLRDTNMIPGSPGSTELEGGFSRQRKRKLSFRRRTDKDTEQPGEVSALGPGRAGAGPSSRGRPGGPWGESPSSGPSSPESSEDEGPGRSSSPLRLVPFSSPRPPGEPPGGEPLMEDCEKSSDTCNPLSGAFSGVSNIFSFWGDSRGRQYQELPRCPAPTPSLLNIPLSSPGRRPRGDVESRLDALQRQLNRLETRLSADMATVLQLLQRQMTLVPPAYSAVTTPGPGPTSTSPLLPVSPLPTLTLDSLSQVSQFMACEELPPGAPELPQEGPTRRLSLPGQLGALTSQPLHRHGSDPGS
row,Compound,"hERG current change (%, negative = inhibition) at 1uM [%]"
1,NS(=O)(=O)OCCCc1ccc(C(F)(F)F)cc1,6.75
2,COc1ccc(-c2csc(NC(=O)CCNC(=O)c3ccco3)n2)cc1OC,-3.11
3,C[C@H](NC(=O)N1CCn2c1nc1ccccc12)C(=O)NCCc1ccccc1,17.4
4,CCCN1C(=O)/C(=C/C=C2\N(CC)c3ccccc3C2(C)C)SC1=S,5.72
5,COc1ccc(N2CCN(C(C)C(=O)N(C)Cc3ccccc3)CC2)cc1 (stereo not shown),-10
6,Cn1cc(CNCc2ccc(-n3cccn3)cc2)c(-c2ccccc2F)n1,-35.4
7,Fc1ccc2[nH]c3c(NCCN4CCOCC4)ncnc3c2c1,8.84
8,Cl.OC(COC(c1ccc(Cl)cc1)c1ccc(Cl)cc1)CN1CCN(c2ccccn2)CC1 (stereo not shown),-79.7
9,CCN(C(=O)c1cc2c(=O)n3ccccc3nc2n1CCCOC)C1CCCCC1,2.38
10,C=CCn1c(SCC(=O)NNC(=O)Nc2ccc(C)cc2)nnc1-c1ccccc1,1.92
11,O=C(NC(NC(=S)Nc1ccccc1C(=O)O)C(Cl)(Cl)Cl)c1ccco1 (stereo not shown),5.62
12,O=C1CCN(CCc2ccccc2)CCN1[C@H](CSc1ccccc1)c1ccccc1,-72.2
13,Cc1nc2sccn2c(=O)c1CCN1CCC(=C(c2ccccc2)c2ccc(F)cc2)CC1,-78.8
14,CCOC(=O)c1c(C)nc2ncccn12,2.38
15,CCN(CC)c1ccc(/C=C/c2ccc3ccc(OC)cc3[n+]2CC)cc1.[I-],-85
16,CSc1cccc(NC(=S)NCCCN2CCN(c3ccc(F)cc3)CC2)c1,-3.39
17,COC(=O)COc1ccc(NC(=O)C(c2ccccc2)c2ccccc2)cc1,6.63
18,O=C(N/C(=C\c1ccccc1Cl)C(=O)N1CCOCC1)c1ccc([N+](=O)[O-])cc1,-31.6
19,O=C(NCCC1CCCCN1S(=O)(=O)c1ccc(F)cc1)C(=O)Nc1ccccc1 (stereo not shown),7.03
20,COC(=O)c1cc(Br)c(=O)n(-c2ccc(OC)cc2)c1,5.39
21,Cc1ccc(-n2c(O)c(C=Nc3ccc(S(=O)(=O)Nc4ncccn4)cc3)c3ccccc3c2=O)cc1C,-2.78
22,COC(=O)C1=COC(OC2OC(CO)C(O)C(O)C2O)C2C1C=CC2(O)CO (stereo not shown),5.93

row,Compound,"hERG current change (%, negative = inhibition) at 1uM [%]"
1,CCN(CC)CCCN=Cc1c(-c2ccccc2)[nH]n(-c2nc3ccccc3s2)c1=O,-81.7
2,COc1ccc(NC(=O)NCCCN2CCN(c3ccccc3F)CC2)cc1,-5
3,CCCn1c2ccccc2c2cnn(CC(=O)N3CCOCC3)c(=O)c21,7.27
4,Cc1ccc(C(=O)N/C(=C/c2ccc(Cl)cc2)C(=O)N2CCOCC2)cc1,-9.41
5,CCN1/C(=C/C(C)=C/c2sc3ccccc3[n+]2CC)Sc2ccccc21.[I-],10.6
6,c1cc2c3c(cccc3c1)C(N1CCOCC1)=N2,-0.83
7,Cc1c(CCC(=O)N2CCC[C@H]2C(=O)O)c(=O)oc2c(C)c3oc4c(c3cc12)CCCC4,21.1
8,Cc1c(O)ccc(C(=O)CN2CCN(c3ccccc3)CC2)c1O,13.2
9,O=C(CSc1nnc(-c2ccncc2)o1)Nc1nncs1,15.3
10,CCCN1C2=NCCCN2c2ccccc21.Cl,7.07
11,CCN1CCN(C(CNS(=O)(=O)c2ccc(Cl)cc2)c2cccnc2)CC1 (stereo not shown),-10.6
12,CCOc1cc(S(=O)(=O)N2CCN(CC)CC2)ccc1Cl,6.75
13,COc1ccc(CC2(CO)CCN(S(=O)(=O)N(C)C)CC2)cc1,14.7
14,CCC(=O)NC(=S)Nc1ccc(NC(=O)COc2ccccc2)cc1,19.7
15,Cc1nc(C)n(CC(O)COc2ccc3ccccc3c2)n1 (stereo not shown),-0.527
16,CCOC(=O)c1ccc2c(c1)n(CCCS(=O)(=O)[O-])c(/C=C/c1ccc(Cl)cc1)[n+]2CC,-7.29
17,CNC(=O)c1ccccc1NC(=O)C1CC(=O)N(c2ccc(OC)cc2)C1 (stereo not shown),9.77
18,O=C(CSc1ccc2nnc(-c3cccnc3)n2n1)NCc1ccc2c(c1)OCO2,4.47
19,Cc1oc(-c2ccccc2F)nc1CN1CCC(C(=O)NCc2ccco2)CC1,-9.53
20,O=c1[nH]c(=O)n(CCc2ccc(F)cc2)c(O)c1/C=N/N1CCCCC1,11.7
21,Cc1ccc2nc(SCC(=O)NC3CCCCC3)nc(=O)n2c1,-4.63
22,COc1ccc(C(=O)C2CCCN(Cc3cn[nH]c3-c3ccc(F)cc3)C2)cc1OC (stereo not shown),-25.9

row,Compound,"hERG current change (%, negative = inhibition) at 1uM [%]"
1,OC1(c2cccc(C(F)(F)F)c2)CCN(CCN2CCCCC2)CC1,16.2
2,CN1C(=O)/C(=N/OC(=O)c2ccccc2)c2ccccc21,-4.57
3,CC(=O)N1CCN(c2ccc(NC(=O)c3ccc(Cl)c([N+](=O)[O-])c3)cc2)CC1,5.32
4,Cc1ccc(OCCCC(=O)Nc2ccc(S(N)(=O)=O)cc2)cc1,9.66
5,CCCn1c(=N)n(CC(O)COc2ccc(C)cc2)c2ccccc21.Cl (stereo not shown),-68
6,CC(=O)Nc1ccc2c(c1)nc(CCN1CCN(c3ccccn3)CC1)n2C,12
7,COc1ccc(OC)c(C2C(C(N)=O)=C(C)Nc3nc(CCCO)nn32)c1 (stereo not shown),15.5
8,CCCN1CCC(=O)N([C@H](CSc2ccc(Br)cc2)c2ccccc2)CC1,-17.5
9,O=[N+]([O-])c1ccc(OCC(O)CN(C2CCCCC2)C2CCCCC2)cc1 (stereo not shown),-80.4
10,COc1ccc2[nH]c3c(NCCN(C(C)C)C(C)C)ncnc3c2c1,-71.9
11,CNc1ccc(/C=C/C(=O)c2cccc3ccccc23)cc1[N+](=O)[O-],7.91
12,CC(C)Oc1cccc(C(=O)C2CCCN(C(=O)CCc3cnn(C)c3)C2)c1 (stereo not shown),10.7
13,CC(=O)N1CCOc2ccc(S(=O)(=O)Nc3ccc(C)cn3)cc21,4.68
14,Cc1oc(-c2ccc(Cl)cc2)nc1CN1CCCC(C(=O)NCc2ccccn2)C1 (stereo not shown),-44.2
15,Cc1nccn1CC(O)COc1ccc([N+](=O)[O-])cc1 (stereo not shown),-41.3
16,O=S(=O)(NCC(c1cccnc1)N1CCN(Cc2ccccc2)CC1)c1ccc(F)cc1 (stereo not shown),-42.6
17,CCOC(=O)C1(Cc2ccccc2)CCN(Cc2cccn2-c2cccnc2)CC1,1.67
18,CC[n+]1c(/C=C/Nc2ccccc2)oc2ccccc21.[I-],-64.9
19,O=C(CSc1nnc(-c2cccs2)n1-c1ccccc1)NCc1ccco1,-65.9
20,O=S(=O)(NCC(c1ccc2c(c1)OCO2)N1CCOCC1)c1ccc(Br)cc1 (stereo not shown),12.6
21,C=CCn1c(SCC(=O)Nc2cccnc2Cl)nnc1-c1ccc(C(C)(C)C)cc1,9.68
22,O=c1[nH]c2ccccc2n1C1CCCCC1,7.5

row,Compound,"hERG current change (%, negative = inhibition) at 1uM [%]"
1,Cn1c2ccccc2c2nnc(SC3CCOC3=O)nc21 (stereo not shown),3.35
2,CN(C)c1ccc(C(CNC(=O)c2ccco2)N2CCCC2)cc1 (stereo not shown),13.2
3,CCCN1C2CCCC1CC(NC(=O)c1cccc(Cl)c1)C2 (stereo not shown),-2.98
4,Cc1cc(N2C3CCC2CC(O)(c2ccc(F)cc2)C3)nc(-c2ccccc2)n1 (stereo not shown),9
5,c1coc(CNc2c3c(nc4ccccc24)CCC3)c1,-82
6,Cc1nnsc1C(=O)N1CCCC(N2CCN(c3ccc(F)cc3)CC2)C1 (stereo not shown),12.3
7,CC(=O)Nc1ccc(CNc2ncnc3ccc(-c4c(C)noc4C)cc23)cc1,11.5
8,COc1c(/C=N/NC(=O)c2ccccc2O)c(CCN(C)C(C)=O)cc2c1OCO2,8.13
9,O=C(Nc1cccc2ccccc12)/C(=C/c1cccc([N+](=O)[O-])c1)NC(=O)c1cccs1,-37.8
10,CCCCNC(=O)/C(=C/c1ccccc1)NC(C)=O,1.06
11,COc1cc(NC(=O)C2CC(=O)N(Cc3ccco3)C2)cc(OC)c1 (stereo not shown),2.39
12,CCCCN(C)CCCNC(=O)c1cc(-c2cccs2)nc2ccccc12,-80.8
13,COc1ccc(C[C@H]2CN3C(=NC[C@@H]3Cc3ccc(O)cc3)N2C[C@H](C)NC(=O)c2ccc(C)c(Br)c2)cc1,-60.1
14,C/C(=N\NC(=O)C(O)(c1ccccc1)c1ccccc1)c1ccc(NC(=O)CCCC(=O)O)cc1,11.3
15,CNC(=S)N1CCN(c2cccc(OC)c2)CC1,7.07
16,CS(=O)(=O)N1N=C(c2ccco2)CC1c1ccccc1Cl (stereo not shown),9.15
17,Cc1ccc(NC2CCCN(C(=O)c3ccc(-n4ccnc4)cc3)C2)cc1C (stereo not shown),-4.71
18,Cc1cccc(NC(=O)CNC(=O)COc2cc(F)ccc2[N+](=O)[O-])c1C,15.4
19,CCCCN(C(=O)/C=C/c1ccco1)c1c(N)n(Cc2ccccc2)c(=O)[nH]c1=O,7.19
20,CON(c1nc(Cl)nc(N(C)C)n1)S(=O)(=O)c1ccccc1Cl,6.38
21,CC1(C)CC(=O)c2cc(OCC(=O)NCCCN3CCN(c4ccc(F)cc4)CC3)ccc2O1,-60.3
22,O=C(NCCNc1ccccc1[N+](=O)[O-])c1cc(F)c(F)cc1Cl,-2.68

# Source: PMC4336329 (PLoS ONE, 2015)
